The term AC50 denotes the midpoint of the concentration-response curve, whichever way the signal moves.

“And” between values parts separate entries of the source, which are not always exact repeats. Identical values can stand only once. Results filed as inconclusive are left out. The source made the active and inactive calls. Rule for the calls, unless noted: active = hit-call score of the fitted dose curve at least 0.9, where 1 is the maximum; inactive = score below 0.9.

Read-out in the first experiment: Intercellular Adhesion Molecule 1 (ICAM1), ICAM1 (gene 3383)
In words: BSK_3C_ICAM1: BioMAP Diversity Plus: 3C Assay for Intercellular Adhesion Molecule 1 (ICAM1) Biomarker Activity (AID 2283003). As to conditions: primary human endothelial cells (HUVEC); actives raise or lower the signal. In outline: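 HUVEC primary cells stimulated under 3C conditions; ICAM1 measured by ELISA 24 h after compound dosing. Curves fitted bidirectionally against the DMSO baseline. Overt cytotoxicity checked by SRB staining of parallel cultures.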
In the case of `COC(=O)CCC(F)(F)C(F)(F)C(F)(F)C(F)(F)F`, the result was inactive.
Still for that read-out and setting: the entry for `O=C(O)C(F)(F)C(F)(F)F` is “inactive”; for `FC(F)(F)C(F)(F)C(F)(F)C(F)(F)CCI` it is “inactive”.
`O=C(CC(=O)C(F)(F)C(F)(F)F)C(F)(F)F`: the result was inactive.
Still for that read-out and setting: the entry for `FC(F)(F)C(F)(F)C(F)(F)C(F)(F)C(F)(F)C(F)(F)CCS` is “inactive”.
On the same count and under the same terms, the entry for `O=C(Cl)C(F)(F)C(F)(F)C(F)(F)C(F)(F)C(F)(F)C(F)(F)C(F)(F)C(F)(F)F` is “inactive”.
Regarding `O=C(O)C(F)(F)C(F)(F)C(F)(F)C(F)(F)C(F)(F)C(F)(F)C(F)(F)C(F)(F)Cl`, the result was inactive.
Same read-out and setting: for `FC(F)(F)C(F)(F)CNCC(F)(F)C(F)(F)F` the value was “inactive”.
The same measure, in the same setting: the entry for `O=P(O)(O)OCCC(F)(F)C(F)(F)C(F)(F)C(F)(F)C(F)(F)C(F)(F)F` is “inactive”; for `C=CC/C=C/C/C=C/C/C=C/C` it is “inactive”.
On the same count and under the same terms, for `CCO[Si](CCC(F)(F)C(F)(F)C(F)(F)C(F)(F)C(F)(F)C(F)(F)F)(OCC)OCC` the value was “inactive”; for `O=C(O)C(F)(OC(F)(F)C(F)(OC(F)(F)C(F)(OC(F)(F)C(F)(F)C(F)(F)F)C(F)(F)F)C(F)(F)F)C(F)(F)F` (stereo not drawn), “inactive”.
Take `Oc1ccc(Nc2ccccc2)cc1`: the outcome was inactive.
Turning to `FC(F)(Br)C(F)(F)C(F)(F)C(F)(F)C(F)(F)C(F)(F)Br`, the result was inactive.
On to `C=C(C)C(=O)OCC(F)(F)C(F)(F)C(F)(F)F`, for which the outcome was inactive.
Still for that read-out and setting: for `C=CC(=O)OCC(F)(F)C(F)(F)C(F)(F)C(F)(F)C(F)(F)C(F)(F)C(F)(F)F` the value was “inactive”; for `O=C(O)C(F)(F)C(F)(F)C(F)(F)C(F)(F)C(F)(F)C(F)(F)C(F)(F)C(F)(F)C(F)(F)C(F)(F)C(F)(F)C(F)(F)F`, “inactive”; for `FC(F)(F)C(F)(F)C(F)(F)CI`, “inactive”.
Same read-out and setting: for `FC(F)(F)C(F)(F)C(F)(F)C(F)(F)C(F)(F)C(F)(F)C(F)(F)C(F)(F)F` the value was “inactive”.
The same measure, in the same setting: the entry for `OCC(F)(F)C(F)(F)C(F)(F)C(F)F` is “inactive”; for `C=CC(F)(F)C(F)(F)C(F)(F)C(F)(F)C(F)(F)C(F)(F)C(F)(F)C(F)(F)F` it is “inactive”.
For the molecule `CCCCCCCOC(=O)c1ccccc1C(=O)OCCCCCCC`, the outcome was inactive.
Regarding `OCCCC(F)(F)C(F)(F)C(F)(F)F`, the result was inactive.
On the same count and under the same terms, the entry for `O[Si](c1ccccc1)(c1ccccc1)c1ccccc1` is “inactive”.

The target in a further experiment is human Retinoic Acid Receptor beta (RARb), RARB (gene 5915) (UniProt P10826). In words: ATG_RARb_TRANS: Attagene TRANS-FACTORIAL HepG2 Assay for human Retinoic Acid Receptor beta (AID 2283004; active = hit-call score of the fitted dose curve at least 0.9, where 1 is the maximum).
Chain of human Retinoic Acid Receptor beta (RARb), RARB (gene 5915) (P10826 whole entry, looked up): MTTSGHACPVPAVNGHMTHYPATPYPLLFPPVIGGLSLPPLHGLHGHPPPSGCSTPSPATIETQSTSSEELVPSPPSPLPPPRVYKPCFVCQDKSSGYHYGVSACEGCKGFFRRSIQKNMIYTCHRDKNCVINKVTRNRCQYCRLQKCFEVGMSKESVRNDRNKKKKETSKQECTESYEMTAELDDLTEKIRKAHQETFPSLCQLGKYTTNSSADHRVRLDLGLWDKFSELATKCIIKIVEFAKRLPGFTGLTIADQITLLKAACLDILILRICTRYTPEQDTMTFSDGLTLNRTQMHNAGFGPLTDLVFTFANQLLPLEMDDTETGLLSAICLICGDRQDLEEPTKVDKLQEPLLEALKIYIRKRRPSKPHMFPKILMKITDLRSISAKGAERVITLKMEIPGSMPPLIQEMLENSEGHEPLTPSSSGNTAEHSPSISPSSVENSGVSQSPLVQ
Settings: not given
The essentials: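 Transient transfection of HepG2 with multiple reporter units → chemical dosing, 24 h → total RNA isolation → RT with oligo(dT) → reporter-specific PCR, 6-FAM primer extension, HpaI digest → capillary electrophoresis. Positive direction vs DMSO control.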
As to `COC(=O)CCC(F)(F)C(F)(F)C(F)(F)C(F)(F)F`, the molecule was classed as inactive.
The same measure, in the same setting: for `O=C(Cl)C(F)(F)C(F)(F)C(F)(F)C(F)(F)C(F)(F)C(F)(F)C(F)(F)C(F)(F)F` the value was “inactive”; for `C1COCCN1`, “inactive”; for `O=C(O)C(F)(OC(F)(F)C(F)(OC(F)(F)C(F)(OC(F)(F)C(F)(F)C(F)(F)F)C(F)(F)F)C(F)(F)F)C(F)(F)F` (stereo not drawn), “inactive”.
The same measure, in the same setting: the entry for `COC(=O)C1CCC(C(=O)OC)CC1` (stereo not drawn) is “inactive”; for `C=C(C)C(=O)OCC(F)(F)C(F)(F)C(F)(F)F` it is “inactive”; for `O=C(O)C(F)(F)C(F)(F)C(F)(F)C(F)(F)C(F)(F)C(F)(F)C(F)(F)C(F)(F)C(F)(F)C(F)(F)C(F)(F)C(F)(F)F` it is “inactive”.
Turning to `FC(F)(F)C(F)(F)C(F)(F)CI`, the outcome was inactive.

A further experiment deals with Retinoic acid receptor alpha (Homo sapiens) (UniProt P10276). In words: ATG_RARa_TRANS: Attagene TRANS-FACTORIAL HepG2 Assay for human Retinoic Acid Receptor alpha (RARa) (AID 2283005; active = hit-call score of the fitted dose curve at least 0.9, where 1 is the maximum).
Chain of Retinoic acid receptor alpha (Homo sapiens) (P10276 whole entry, looked up): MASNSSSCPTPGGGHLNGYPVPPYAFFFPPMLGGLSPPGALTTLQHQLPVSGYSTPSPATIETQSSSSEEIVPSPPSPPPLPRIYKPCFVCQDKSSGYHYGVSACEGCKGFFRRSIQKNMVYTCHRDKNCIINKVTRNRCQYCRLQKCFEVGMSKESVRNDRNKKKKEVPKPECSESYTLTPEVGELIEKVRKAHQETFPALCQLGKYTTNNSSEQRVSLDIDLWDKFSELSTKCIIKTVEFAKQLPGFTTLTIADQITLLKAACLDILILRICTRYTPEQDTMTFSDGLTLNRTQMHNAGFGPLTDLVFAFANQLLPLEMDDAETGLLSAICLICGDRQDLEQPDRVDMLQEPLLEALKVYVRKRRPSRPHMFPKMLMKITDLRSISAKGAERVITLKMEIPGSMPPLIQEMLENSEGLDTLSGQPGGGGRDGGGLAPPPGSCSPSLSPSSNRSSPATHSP
Settings: not given
The essentials: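 HepG2 transiently transfected with multiplex GAL4-UAS reporter units including a human RARa–GAL4 chimera; 24 h compound exposure. Reporter mRNA quantified by RT-PCR, 6-FAM labeling and capillary electrophoresis; gain of signal versus DMSO.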
`O=C(O)C(F)(F)C(F)(F)F`: the call was inactive.
On the same count and under the same terms, the entry for `FC(F)(F)C(F)(F)C(F)(F)C(F)(F)CCI` is “inactive”.
Consider `CCCCCCS`, for which the molecule was classed as inactive.
The same measure, in the same setting: for `O=C(Cl)C(F)(F)C(F)(F)C(F)(F)C(F)(F)C(F)(F)C(F)(F)C(F)(F)C(F)(F)F` the value was “inactive”; for `C1COCCN1`, “inactive”; for `O=C(O)C(F)(OC(F)(F)C(F)(OC(F)(F)C(F)(OC(F)(F)C(F)(F)C(F)(F)F)C(F)(F)F)C(F)(F)F)C(F)(F)F` (stereo not drawn), “inactive”.
Still for that read-out and setting: for `C=C(C)C(=O)OCC(F)(F)C(F)(F)C(F)(F)F` the value was “inactive”; for `O=C(O)C(F)(F)C(F)(F)C(F)(F)C(F)(F)C(F)(F)C(F)(F)C(F)(F)C(F)(F)C(F)(F)C(F)(F)C(F)(F)C(F)(F)F`, “inactive”.
As to `FC(F)(F)C(F)(F)C(F)(F)CI`, the molecule was called inactive.
As for `FC(F)(F)C(F)(F)C(F)(F)C(F)(F)C(F)(F)C(F)(F)C(F)(F)C(F)(F)F`, the molecule was called inactive.
Same read-out and setting: the entry for `C=CC(F)(F)C(F)(F)C(F)(F)C(F)(F)C(F)(F)C(F)(F)C(F)(F)C(F)(F)F` is “inactive”.
On the same count and under the same terms, the entry for `O[Si](c1ccccc1)(c1ccccc1)c1ccccc1` is “inactive”.

Read-out in another experiment: not listed separately
Put plainly: BSK_3C_Proliferation: Cell Proliferation Assessment in the BioMAP Diversity Plus: 3C Assay (AID 2283006).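 For AC50: potency may reflect either rise or fall in cell number versus DMSO.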 The note with it: primary human endothelial cells (HUVEC). In outline:
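Subconfluent HUVEC (3C system) cultured with chemical; relative cell number read at 48 h by sulforhodamine B total-protein staining (0.1% SRB after 10% TCA fixation, 560 nm). Bidirectional fit relative to DMSO.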
As for `COC(=O)CCC(F)(F)C(F)(F)C(F)(F)C(F)(F)F`, the outcome was inactive.
On the same count and under the same terms, for `O=C(O)C(F)(F)C(F)(F)F` the value was “inactive”; for `FC(F)(F)C(F)(F)C(F)(F)C(F)(F)CCI`, “inactive”; for `O=C(CC(=O)C(F)(F)C(F)(F)F)C(F)(F)F`, “inactive”.
The same measure, in the same setting: for `FC(F)(F)C(F)(F)C(F)(F)C(F)(F)C(F)(F)C(F)(F)CCS` the value was “inactive”.
On to `O=C(Cl)C(F)(F)C(F)(F)C(F)(F)C(F)(F)C(F)(F)C(F)(F)C(F)(F)C(F)(F)F`, for which the AC50 is 44.9 µM (active) and 53.1 µM (active) and 54.2 µM (active).
On to `O=C(O)C(F)(F)C(F)(F)C(F)(F)C(F)(F)C(F)(F)C(F)(F)C(F)(F)C(F)(F)Cl`, for which the AC50 was 53.2 µM (active) and 48.1 µM (active).
As for `FC(F)(F)C(F)(F)CNCC(F)(F)C(F)(F)F`, the result was inactive.
Same read-out and setting: the entry for `O=P(O)(O)OCCC(F)(F)C(F)(F)C(F)(F)C(F)(F)C(F)(F)C(F)(F)F` is “inactive”.
The same measure, in the same setting: for `C=CC/C=C/C/C=C/C/C=C/C` the value was “inactive”; for `CCO[Si](CCC(F)(F)C(F)(F)C(F)(F)C(F)(F)C(F)(F)C(F)(F)F)(OCC)OCC`, “inactive”; for `O=C(O)C(F)(OC(F)(F)C(F)(OC(F)(F)C(F)(OC(F)(F)C(F)(F)C(F)(F)F)C(F)(F)F)C(F)(F)F)C(F)(F)F` (stereo not drawn), “inactive”.
With `Oc1ccc(Nc2ccccc2)cc1`, the AC50 is 14.6 µM (active).
In the case of `FC(F)(Br)C(F)(F)C(F)(F)C(F)(F)C(F)(F)C(F)(F)Br`, the result was inactive.
The same measure, in the same setting: the entry for `C=C(C)C(=O)OCC(F)(F)C(F)(F)C(F)(F)F` is “inactive”.
As to `C=CC(=O)OCC(F)(F)C(F)(F)C(F)(F)C(F)(F)C(F)(F)C(F)(F)C(F)(F)F`, the AC50 is 30 µM (active).
As for `O=C(O)C(F)(F)C(F)(F)C(F)(F)C(F)(F)C(F)(F)C(F)(F)C(F)(F)C(F)(F)C(F)(F)C(F)(F)C(F)(F)C(F)(F)F`, the AC50 is 20.6 µM (active) and 6.79 µM (active).
For `FC(F)(F)C(F)(F)C(F)(F)CI`, the outcome was inactive.
Same read-out and setting: the entry for `FC(F)(F)C(F)(F)C(F)(F)C(F)(F)C(F)(F)C(F)(F)C(F)(F)C(F)(F)F` is “inactive”; for `OCC(F)(F)C(F)(F)C(F)(F)C(F)F` it is “inactive”; for `C=CC(F)(F)C(F)(F)C(F)(F)C(F)(F)C(F)(F)C(F)(F)C(F)(F)C(F)(F)F` it is “inactive”.
On the same count and under the same terms, the entry for `CCCCCCCOC(=O)c1ccccc1C(=O)OCCCCCCC` is “inactive”.
Still for that read-out and setting: the entry for `OCCCC(F)(F)C(F)(F)C(F)(F)F` is “inactive”.
On to `O[Si](c1ccccc1)(c1ccccc1)c1ccccc1`, for which the AC50 was 24.4 µM (active).
